Compound activity as filed in PubChem.
SARS PLpro yeast: qHTS of Yeast-based Assay for SARS-CoV PLP; S. cerevisiae expressing SARS-CoV PLpro, growth rescue; Potency, µM (doses to about 32.9 µM), without a hit: at the highest dose activity, positive = growth rescue, actives largely listed as activators; 330,000 tested, 0.19% active; AID 485353, 2010; calls by dose curve; also: potency is read from the fitted curve at half-maximal effect; 0% is about no effect; nearly all actives have a fitted effect of over 55% in size
HCMV inh: qHTS Assay for inhibitors of the human cytomegalovirus (HCMV). activity change, negative = inhibition, % at 57.5 µM. 410,000 tested, 4.5% active. HFF cells, HCMV-luciferase reporter, 72 h; stronger effect = lower value; in the data active = activity change below about -60%; inconclusive = no clear call, values can overlap the other calls; inactive = above about -39%; also: % is scaled to controls: 0 for no effect and ±100 for the full control effect
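Steps: HFFs plated, 16 h 37C; compounds added; HCMV-luciferase added to MOI 1 PFU/cell; 72 h 37C; OneGlo reagent, 5 min room temperature; luminescence read, normalized to controls.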
FMDV inh: High Throughput Screening for Foot and Mouth Disease Virus Antivirals; FMDV antiviral cell-based qHTS; Potency, µM (series often up to 57.9 µM), for inactives: top-dose activity change, negative = inhibition, usual class: inhibitors; 410,000 tested, 1.2% active; AID 1159524, 2015; calls by dose curve; tested in HEK293T cells; also: read-out not given here; potency is read from the fitted curve at half-maximal effect; % is scaled to controls: 0 for no effect and ±100 for the full control effect; nearly all actives have a fitted effect of over 45% in size
Marburg entry inh: qHTS for inhibitors of binding or entry into cells for Marburg Virus; Marburg virus pseudotyped entry inhibition, cell reporter; 300,000 tested, 1.8% active; AID 540276, 2011; Potency, µM (highest dose often 37.8 µM), for inactives: top-dose activity change, negative = inhibition, most hits filed as inhibitors; calls by dose curve; tested in HEK293 cells; also: potency is read from the fitted curve at half-maximal effect; % is scaled to controls: 0 for no effect and ±100 for the full control effect
HCV inhibitor: qHTS Assay for Inhibitors of Hepatitis C Virus (HCV) | Huh7.5.1 HCVcc-Cre infection, luciferase reporter, 44 h | Potency, µM (top dose mostly 41.8 µM), without a hit: at the top dose activity change, negative = inhibition, hits mostly inhibitors | 340,000 tested, 3.4% active | AID 651820, 2012; active = well fitted inhibition curve with a large enough effect; inconclusive = small, poorly fitted or top-dose-only effect, or another doubt; inactive = no such curve, though single readings can be large or run the other way; also: potency is read from the fitted curve at half-maximal effect; % is scaled to controls: 0 for no effect and ±100 for the full control effect
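1,000 cells/well; 4 h culture; + compound; + HCVcc-Cre (~0.5 moi); 44 h; luciferase substrate, RT 15 min; read 15 sec.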
LASV entry inh: qHTS for Inhibitors of binding or entry into cells for Lassa Virus | Lassa virus pseudotype entry inhibition, cell reporter | Potency, µM (top dose mostly 37.9 µM), without a hit: top-dose activity change, negative = inhibition, usual class: inhibitors | 300,000 tested, 1.2% active | AID 540256, 2011; calls by dose curve; tested in HEK293 cells; also: potency is read from the fitted curve at half-maximal effect; % is scaled to controls: 0 for no effect and ±100 for the full control effect; nearly all actives have a fitted effect of over 50% in size
Starred values were filed as active, the others as inactive; ? = inconclusive; / = no result given; [ ] = dose if it differs, or a comment. The list is not random: actives were taken first. Their share in the collection is about 8%.

SMILES | SARS PLpro yeast | HCMV inh | FMDV inh | Marburg entry inh | HCV inhibitor | LASV entry inh
CCOc1ccc(CCNC(=O)Cn2c(-c3cccs3)cc3cc(F)ccc32)cc1OCC | / | -4.2 | -42.4% | ? | / | 11.2µM*
Cc1ccc(NCc2cccn2-c2nnc(N3CCC(C(=O)NCc4ccc(F)cc4)CC3)s2)cc1 | / | -78.5* | -21.5% | ? | / | /
CCC(=O)Nc1nc(C)c(-c2csc(Nc3cccc(O)c3)n2)s1 | -0.2% | 83.4 | -14.3% | / | 7.08µM* | /
COc1cc2c(cc1O)C(Cc1ccc(O)cc1)NCC2 (centres undefined) | 6.4% | -10.6 | -11.9% | 13.1% | -1.7% | -14.5%
CCOCCCNC(=O)C(c1ccc(C)cc1)N(Cc1cccs1)C(=O)c1ccccc1O (centres undefined) | -4.2% | -38.1 | 53.8% | ? | 2.1% | 11.2µM*
O=c1cnc2cnc(Nc3ccccc3)nc2n1C[C@H]1CCCO1 | / | / | -20.6% | / | / | /
COc1ccc(-c2nc(SCC(=O)NCCCc3ccccc3)n[nH]2)cc1 | / | -66.7* | -9.5% | / | / | ?
COc1ccc(NC(=O)c2cccc(N3C(=O)C4C5C=CC(C6CC56)C4C3=O)c2)c(OC)c1 (centres undefined) | -0.6% | -18.1 | -29.9% | ? | -28.7% | 17.8µM*
CCOC(=O)Cn1c(=O)oc2cc(S(=O)(=O)Nc3cc(OC)cc(OC)c3)ccc21 | / | 18.9 | -21.2% | -0.6%[46.1 µM] | / | 1.2%[46.1 µM]
COc1cccc(-n2c(-c3ccco3)nc3c(cnn3-c3ccccc3C)c2=O)c1 | / | -32.7 | 14.1µM* | ? | / | ?
CSc1nccc(Oc2cccc(C#N)c2)n1 | -7.2% | -61.3* | -24.2% | 0.1% | 1.8% | 8.8%
c1ccc(N2CCN(c3ncnc4[nH]ncc34)CC2)cc1 | / | ? | ? | / | / | 0.0%[46.1 µM]
Cc1nc2ccccc2c(=O)n1NC(=O)c1ccccc1F | -1.7% | 52.4 | -18.0% | / | -2.7% | /
CCOC(=O)/C(=C\c1ccccc1)C(=O)c1cc(C(C)=O)c(Nc2ccccc2)s1 | 1.7% | -105.1* | 14.1µM* | ? | 7.08µM* | ?
Cc1cnc(-n2ncc(C(=O)NCCN3CCOCC3)c2C2CC2)nc1-c1cccs1 | / | / | 5.3% | / | / | /
COc1cc2c(cc1OC)-c1c(OC)c(OC)cc3c1C(C2)N(C)CC3 (centres undefined) | 2.6% | 27.9 | -14.2% | / | -32.1% | /
COc1ccc(-n2ncc(Cl)c(Cl)c2=O)cc1 | -0.9% | -100.8* | 8.91µM* | ? | 3.55µM* | ?
COc1ccc(C(=O)CCc2ccccc2)cc1 | 1.6% | ? | 52.1% | / | 11.2µM* | /
OCc1ccccc1-c1nc(NCc2ccccc2)nc2ccsc12 | / | 4.5 | -1.9% | / | / | /
CCCC1CCC(C(=O)n2nc(N)c3cc4ccc(OC)cc4nc32)CC1 (centres undefined) | -5.5% | -20.7 | -16.3% | 2.4% | -6.9%[8.37 µM] | -1.0%
COc1cc2cnc(-c3ccsc3)cc2cc1OC | -17.9% | 43.6 | 4.9% | / | ? | /
COc1cccc2nc3c(C(=O)NCCN(C)C)cccc3cc12 | / | -101.5* | 0.2% | 7.08µM* | ? | ?
O=C(c1ccco1)N1CCC2(CC1)CCN(c1ccccc1)CC2 | / | / | -11.4% | / | / | /
COc1cc(-c2nccc3[nH]nc(-c4ccncc4)c23)cc(OC)c1OC | / | -8.8 | / | / | / | /
COC(=O)C1=C(C(=O)OC)[C@@H]2N(C)c3ccc(OC)cc3[C@@]23C[C@@H](C(=O)OC)N(C(=O)N2CCNC2=O)C3=N1 | / | / | / | -26.4%[14.2 µM] | / | /
O=C(Cc1cccs1)N(Cc1cccs1)C1(C(=O)NC2CCCC2)CCCCC1 | -17.1% | ? | ? | -29.9% | ? | 4.6%
COc1ccc(N2CCN(c3nc4ccc(C(=O)c5ccccc5)cc4n4cnnc34)CC2)cc1 | / | 0.0 | -18.7% | / | / | 25.6%[46.1 µM]
